SMILES strings stand for the structures. About 120 (0.19%) of roughly 62,000 compounds were called active. Only a selection was taken, and actives are over-represented in it overall. A number with no mark means an inactive call. Rule as the data show it: active = inhibition above about 20% (passing the limit was not always enough); inactive = the rest.

Coagulation factor XI (Homo sapiens), sequence (P03951 19-387 limits assumed): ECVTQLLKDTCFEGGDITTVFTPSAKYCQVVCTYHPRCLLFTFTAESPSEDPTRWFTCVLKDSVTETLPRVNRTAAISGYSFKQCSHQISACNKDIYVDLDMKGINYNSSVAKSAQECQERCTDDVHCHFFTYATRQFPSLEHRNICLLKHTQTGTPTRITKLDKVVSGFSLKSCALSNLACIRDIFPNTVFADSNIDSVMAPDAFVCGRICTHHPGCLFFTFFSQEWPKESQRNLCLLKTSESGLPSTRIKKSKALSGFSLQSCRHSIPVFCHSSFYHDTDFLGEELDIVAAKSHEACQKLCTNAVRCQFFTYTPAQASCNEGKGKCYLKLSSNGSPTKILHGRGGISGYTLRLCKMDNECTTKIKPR
Coagulation factor XI (Homo sapiens), sequence (P03951 388-625 limits assumed): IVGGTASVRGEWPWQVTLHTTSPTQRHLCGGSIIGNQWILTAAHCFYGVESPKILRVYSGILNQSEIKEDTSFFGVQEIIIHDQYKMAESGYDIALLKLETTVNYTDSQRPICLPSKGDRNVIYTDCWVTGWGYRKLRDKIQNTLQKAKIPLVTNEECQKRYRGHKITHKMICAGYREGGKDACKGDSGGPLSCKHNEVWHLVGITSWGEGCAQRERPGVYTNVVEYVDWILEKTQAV

This assay has as its target Coagulation factor XI (Homo sapiens) (UniProt P03951). The experiment in a line: FXIa protease inhibitors in compound pools, primary screen, biochemical, 10-compound mixtures (AID 680).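 Also: each value is inhibition by a whole ten-compound pool holding the compound; 0% = enzyme with no mixture and 100% = wells lacking enzyme.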 The note with it: purified FXIa, fluorogenic substrate, pooled mixtures; at 5 µM; hits give high values.
Take `COC(C)(C)[C@]12CC(O)(C(C)C)ON1[C@H]1CCCCC1N2O` (some centres not stated): the inhibition is -9.49%.
In the case of `O=C(Nc1ccn(Cc2ccc(F)cc2)n1)c1ccncc1` it was 1.2%; in that of `Cc1nc2nc[nH]n2c(=O)c1NC(=O)c1cccc(OCC(C)C)c1`, 8.27%; in that of `CN(C(=O)c1ccno1)c1nnc(-c2cccnc2)s1`, 0.72%.
The figure for `CCOC(=O)c1cc2sccc2n1Cc1ccc(C#N)cc1` is 0.72%; for `COC(=O)c1c(NC(=O)c2cccs2)sc2c1CCCC2` it is 5.01%; for `COc1cccc(NC(=O)CN(C)S(=O)(=O)c2ccc(C)cc2)c1` it is -2.5%.
As for `O=C(CSc1nnc(-c2ccco2)n1Cc1ccccc1)NC(=O)NCc1ccco1`, the inhibition was 2.1%.
As for `Cc1c2cn[nH]c(=O)c2c(C)n1Cc1ccc(F)cc1`, the inhibition is 3.31%.
The figure for `O=C(CSc1nnc2scc(-c3ccc(F)cc3)n12)NCc1ccco1` is 2.54%; for `CCc1ccccc1N(CC(=O)N1CCN(c2ccccc2F)CC1)S(C)(=O)=O` it is 9.44%; for `Cn1c(-c2ccc(F)cc2)cnc1SCC(=O)NCc1ccco1` it is -1.83%.
The figure for `CCOC(=O)C(C(=O)OCC)C(C#N)c1ccccc1` (configuration not stated) is 3.99%; for `O=C(OC(C(=O)NC1CCCC1)c1ccc(F)cc1)c1ccno1` (configuration not stated) it is 7.23%.
In the case of `COc1ccc(CCNC(=O)CSc2nnc(CNC(=O)c3cccs3)o2)cc1OC` it was 4.31%; in that of `CCOc1ccc(/C(O)=C2/C(=O)C(=O)N(Cc3cccnc3)C2c2ccc(N(C)C)cc2)c(C)c1` (configuration not stated), -2.04%; in that of `N=c1c2c3c(sc2ncn1CCCN1CCOCC1)CCCCC3`, 42.3%.
Turning to `CCNc1nc(NCC)nc(N(C)n2cnnc2)n1`, the inhibition is -3.07%.
`CCn1c(SCCC(C)C)nnc1-c1c[nH]c2ccccc12`: the inhibition was 27.8% (active).
On to `O=C(Cn1nnc(-c2ccc(CN3CCOCC3)cc2)n1)NC1CCCCC1`, for which the inhibition was 4.01%.
The figure for `N#CC(C(N)=O)=C1CCC2(CC1)OCCCCO2` is 4.44%.
The figure for `CCC(=O)c1cc2c(cc1NC(=O)c1cccs1)OCCO2` is 1.74%; for `COC(=O)CCNc1ccc2c(c1)OCCO2` it is -1.79%; for `COC(=O)C1=C(C)N(C)C(C)=C(C(=O)OC)C1c1cccc(Br)c1` it is 4.43%.
The figure for `CCOC(=O)Cn1c(=O)oc2cc(S(=O)(=O)NCC3CCCO3)ccc21` (configuration not stated) is 5.99%; for `c1ccc2c(CNn3cnnc3)cccc2c1` it is 7.96%; for `COc1ccc(CCNC(=O)C2CCCN(Cc3nc(-c4cccc(Cl)c4)oc3C)C2)cc1OC` (configuration not stated) it is 10.1%.
Regarding `O=C(CSc1nnc(-c2ccncc2)n1C1CCCCC1)Nc1ccccc1`, the inhibition is 8.47%.
With `O=C(NCCCN1CCN(c2ccccc2F)CC1)C1CCC(=O)N1C1CCCCC1` (configuration not stated), the inhibition is 0.475%.
On to `Cc1cccc(Cn2c(N3CCN(c4ccccc4)CC3)nc3c2c(=O)n(C)c(=O)n3C)c1`, for which the inhibition is -1.79%.
The figure for `Cc1csc(NC(=O)NC2(C(F)(F)F)Oc3ccccc3O2)n1` is 0.345%; for `Cc1ccc(-c2csc3nnc(SCC(=O)NCc4ccco4)n23)cc1` it is 25.9% (active); for `Cc1ccc(C(=O)O)cc1S(=O)(=O)NCC1CCCO1` (configuration not stated) it is 8.82%.
In the case of `O=C(CC1(O)C(=O)N(CN2CCOCC2)c2ccccc21)c1ccccc1` (configuration not stated) it was 4.51%; in that of `CN(C)CCCNC(=O)c1ccc2[nH]c3ccccc3c2c1`, 3.52%; in that of `O=C(CS(=O)(=O)c1cn(Cc2ccc(Cl)cc2)c2ccccc12)N1CCOCC1`, -16.2%.
The figure for `COC(=O)[C@@H](NC(=O)NCc1cccc(OC)c1)C(C)C` is -1.25%; for `O=C(c1ccccc1)c1ccc2nc(N3CCCCC3)c3nncn3c2c1` it is 5.07%; for `CCOC(=O)Nc1ccccc1N1C(=O)c2ccccc2C1=O` it is 7.59%.
`O=C(CSc1nc2c(cnn2-c2ccc(F)cc2)c(=O)[nH]1)N1CCCCCC1`: the inhibition is 2.05%.
In the case of `COC(=O)c1cc(NC2c3ccccc3C(=O)N2c2ccc(Cl)cn2)cc(C(=O)OC)c1` (configuration not stated) it was 3.54%.
The figure for `CCSc1nc2c(c(=O)[nH]1)C(c1cccnc1)C(C(=O)OC(C)C)=C(C)N2` (configuration not stated) is 7.07%.
Turning to `Cc1cccc(NC(=O)C2CCCN2S(=O)(=O)c2ccc(F)cc2)c1C` (configuration not stated), the inhibition is 23.4% (active).
The figure for `N#Cc1nc(Cc2cccc3ccccc23)oc1NCc1ccc2c(c1)OCO2` is 3.7%.
On to `Cc1ccc(S(=O)(=O)N2CCC(C(=O)OCC(=O)N3CC(=O)Nc4ccccc43)CC2)cc1`, for which the inhibition was -8.9%.
The figure for `CCc1c(C)nc2ncnn2c1N1CCC(C(=O)NCc2ccc3c(c2)OCO3)CC1` is 8.05%; for `COc1ccc(N2CCN(C(=O)CSc3nnc4ncccn34)CC2)cc1` it is 3.9%; for `c1ccc(COc2nsnc2N2CCOCC2)cc1` it is 11.9%.
With `CCOC(=O)Cn1c(CN(Cc2ccccc2)Cc2ccccc2)nc2c1c(=O)[nH]c(=O)n2C`, the inhibition is -7.29%.
In the case of `COc1ccc(CCNS(=O)(=O)c2ccc(C(=O)NCc3ccco3)cc2)cc1OC` it was 2.31%; in that of `CN(CCCC(=O)Nc1nccs1)S(=O)(=O)c1ccc(Cl)cc1`, 2.62%.
The figure for `Cc1cc(NC(=O)CN2CCCCC2C)nc2c1c(=O)oc1ccccc12` (configuration not stated) is 11.6%; for `COc1cccc2c(=O)n(CC(=O)N3CCCCCC3)ccc12` it is -15.3%; for `COC(=O)CNS(=O)(=O)c1ccc(Cc2ccc(S(=O)(=O)NCC(=O)OC)cc2)cc1` it is 13.4%.
With `COc1ccc(-c2c(C)nn3c(N4CCC(C(=O)N5CCCCC5)CC4)cc(C)nc23)cc1OC`, the inhibition was 8.56%.
The figure for `COC(=O)[C@H](Cc1ccccc1)NC(=O)N1CC(C)OC(C)C1` (some centres not stated) is -17.5%; for `C=C(C)COc1ccc(-c2n[nH]c(C)c2-c2ccccc2OC)c(O)c1` it is 21.4% (active); for `CCCc1nc(N)nc2c1C(=O)CC(C)(C)C2` it is -0.555%.
In the case of `Cn1c(=NC(=O)c2cnccn2)sc2ccccc21` it was 5.25%; in that of `CCNC(=O)CCc1nc(-c2ccc(C(C)(C)C)cc2)no1`, -1.14%.
With `Cc1cn(COC/C=C/c2ccccc2)c(=O)[nH]c1=O`, the inhibition is -1.04%.
The figure for `Cc1ccc(S(=O)(=O)N2CCCC2C(=O)NCc2ccco2)cc1` (configuration not stated) is 3.07%; for `Cc1cc(C)cc(N(CC(=O)NCC2CCCO2)S(=O)(=O)c2c(C)noc2C)c1` (configuration not stated) it is 12.7%; for `O=C(Nc1ccc(-c2nnc(-c3ccccc3)o2)cc1)C1CCCO1` (configuration not stated) it is 9.26%.
The figure for `CCC(=O)c1ccc(OCC(O)CN2C(=O)NC(C)(C)C2=O)cc1` (configuration not stated) is 11.4%; for `COc1cccc(-n2cc3c(c2-c2ccccc2)c(=O)n(C)c(=O)n3C)c1` it is 3.95%.
The figure for `COc1cc2cc(CN(CCN3CCCC3)C(=O)Nc3ccccc3Cl)c(=O)[nH]c2cc1OC` is 2.35%; for `CCc1nnc(NC(=O)c2cccs2)s1` it is 5.55%.
For the molecule `Cc1cnc(C(=O)OCC(=O)Nc2ccc(Cl)cc2Cl)cn1`, the inhibition was 6%.
In the case of `CC(C)c1ccc(NC(=O)NC2CCCCC2)cc1` it was -11.2%; in that of `O=C(CSc1nnc(-c2ccco2)o1)NCC(=O)c1ccccc1`, 10.1%; in that of `CCOCCOC(=O)C1=C(C)N(C)C(=O)NC1c1ccccc1F` (configuration not stated), 5%.
In the case of `COC(=O)C1=C(C)NC2=C(C(=O)c3ccccc32)C1c1ccc(-c2ccc(C(=O)O)cc2)o1` (configuration not stated) it was 8.48%; in that of `CCOC(=O)N1CCN(C(=O)CSc2nnc(-c3c[nH]c4ccccc34)n2CCOC)CC1`, 6.18%.
For `O=C1CC2(CCCCC2)Oc2ccc(OCC(=O)N3CCOCC3)cc21`, the inhibition was 4.52%.
In the case of `NC(=O)COc1ccc2c3c(c(=O)oc2c1)CCCCC3` it was -3.05%.
The figure for `CCN(c1ccccc1)S(=O)(=O)c1ccc(N)cc1` is 0.065%; for `CN(C)CCNC(CC(=O)Nc1ccc(Cl)c(Cl)c1)C(=O)O` (configuration not stated) it is 0.68%; for `CC1CN(c2cc(=O)n(-c3cccc(Br)c3)c(=O)[nH]2)CC(C)O1` (configuration not stated) it is 6.23%.
In the case of `Cc1ccccc1Cn1c(=O)[nH]c2ccccc21` it was 4.81%; in that of `CC(C)(C)Oc1ncc(Br)c(OC(C)(C)C)n1`, -2.49%.
`O=C1OC(NC(=O)c2ccccc2)C(N2CCOCC2)=C1Cl` (configuration not stated): the inhibition was 1.5%.
The figure for `O=C(Nc1ccc(Cl)cn1)c1cnn2cccnc12` is 3.33%; for `O=C(Nc1nnc(CCc2ccccc2)s1)C1CCCO1` (configuration not stated) it is 21.3% (active).
With `CCC(CC)C(=O)Nc1cc(C(=O)OC)cc(C(=O)OC)c1`, the inhibition is -1.44%.
The figure for `Cc1ccc(S(=O)(=O)N(C)CC(=O)N2CCc3ccccc32)cc1` is 4.38%; for `CCOc1ccc(N=C2SC(C(=O)O)CC(=O)N2C)cc1` (configuration not stated) it is -15.5%.
In the case of `Fc1ccc(-c2nnc(CSc3nnc(-c4ccc5c(c4)OCO5)o3)o2)cc1` it was 0.485%; in that of `CCc1c(C)n([O-])c2c([n+]1=O)CCCCC2`, 5.37%.
In the case of `O=C(NCc1ccc2c(c1)OCO2)c1cc2c(s1)CS(=O)(=O)C2`, the inhibition was 1.71%.
In the case of `CC1Cc2ccccc2N1C(=O)Cn1cnc2ccccc2c1=O` (configuration not stated), the inhibition was 3.86%.
In the case of `O=C(c1cccc(C(=O)N2CCN(c3ccc(F)cc3)CC2)c1)N1CCN(c2ccc(F)cc2)CC1` it was 0.53%.
In the case of `CS(=O)(=O)N1CCCC(C(=O)N2CCOCC2)C1` (configuration not stated) it was 6.58%.
Turning to `Cc1cccc(NC(=O)CSC(N)=O)c1C`, the inhibition is 4.87%.
Consider `O=C(CSc1nnc(-c2cccs2)n1-c1ccccc1)N1CCN(C(=O)c2ccco2)CC1`, for which the inhibition was -14.5%.
`CCCCCCC(=O)N(O)C1CC(=O)N(c2ccccc2)C1=O` (configuration not stated): the inhibition is 1.64%.
In the case of `COc1ccc(CCN2C(=O)c3[nH]nc(-c4ccccc4O)c3C2c2ccc(C)cc2)cc1OC` (configuration not stated) it was 8.98%.

(Values after PubChem BioAssay AID680 (PCMD, 2007).)
